Compound activity as filed in PubChem BioAssay.
Compounds with a hit are over-represented: about 32% of the library has one in this group of screens.
CYP2C9 inhib – inhibitors of human CYP2C9. P11712. CYP2C9 Supersomes, luciferin-H conversion, luminescence. inhibition, % at 5 µM. actives 20% (n = 96,000). AID 777;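 active = blocking of liver enzyme CYP2C9 beyond about 50% at 5 µM, limit read from the data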
Target sequence (P11712 whole entry, looked up): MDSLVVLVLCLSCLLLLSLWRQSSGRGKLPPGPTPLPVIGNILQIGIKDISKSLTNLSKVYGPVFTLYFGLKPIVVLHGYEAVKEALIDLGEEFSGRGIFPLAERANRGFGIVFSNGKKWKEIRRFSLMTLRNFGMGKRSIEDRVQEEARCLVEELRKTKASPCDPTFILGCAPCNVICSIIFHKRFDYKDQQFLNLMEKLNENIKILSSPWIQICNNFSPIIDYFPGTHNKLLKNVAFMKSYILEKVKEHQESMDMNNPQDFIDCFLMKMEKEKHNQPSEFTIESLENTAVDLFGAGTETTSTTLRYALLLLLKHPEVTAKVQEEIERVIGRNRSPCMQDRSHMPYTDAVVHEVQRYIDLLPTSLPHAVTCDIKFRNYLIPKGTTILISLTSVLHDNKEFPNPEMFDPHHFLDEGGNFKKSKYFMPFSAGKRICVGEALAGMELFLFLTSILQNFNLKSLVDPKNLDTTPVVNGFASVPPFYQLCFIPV
PostGolgi ctrl – yeast control strain growth, post-Golgi counter-screen. efflux-deficient yeast background strain, growth absorbance A615, 16 h. inhibition, % at 10 µM. actives 5% (n = 98,000)
PostGolgi yeast – growth inhibition of a yeast mutant, post-Golgi transport screen; actives 0.9% (n = 98,000); inhibition, % at 10 µM; AID 739; post-Golgi transport phenotypic cell assay;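 also: yeast cells grown in 1536-well plates; yeast grown about 18 h at 30C before absorbance read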
CYP2C19 inh – human CYP2C19 inhibition | P33261 | CYP2C19 Supersomes, luciferin-H EGE luminescence, 30 min | inhibition, % at 5 µM | actives 21% (n = 96,000) | AID 778;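 active = CYP2C19 inhibition above a set limit at 5 µM in the primary screen, cut at about 50% in these data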;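 also: plate controls were negative control wells for no effect and 2.5 mM tranylcypromine positive control for full effect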
CYP2C9 activ – activators of human CYP2C9. activation factor at 5 µM. AID 1024. recombinant CYP2C9, luciferin-H conversion, luminescence; active compounds read high; factor 1 = untreated enzyme, 0 = blocked. actives 1.4% (n = 96,000);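 active = activation factor of 2 or more for CYP2C9 at a 5 µM dose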;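 also: 0 = sulfaphenazole-blocked wells and 1 = vehicle-only wells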
CYP2C19 activ – increases human CYP2C19 enzyme activity; P33261; recombinant CYP2C19, luciferin-H EGE luminescence; active compounds read high; 0 = fully inhibited enzyme, 1 = untreated enzyme; activation factor at 5 µM; 96,000 tested, under 10 active;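 active = activation factor of at least 2 at 5 µM in the primary screen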;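 also: 0 = wells with 2.5 mM tranylcypromine and 1 = vehicle-only wells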
* = called active by the depositor; / = no result given. Rule as the data show it, unless noted: active = inhibition above about 30%; inactive = the rest.

SMILES | CYP2C9 inhib | PostGolgi ctrl | PostGolgi yeast | CYP2C19 inh | CYP2C9 activ | CYP2C19 activ
O=C(c1ccc(COc2ccc(Cl)cc2)o1)N1CCN(Cc2ccc3c(c2)OCO3)CC1 | 62.3* | 52.3* | / | 16.0 | 0.4 | 0.8
CC(C)C(=O)OCCN=C1NS(=O)(=O)c2ccccc21 | 6.2 | 4.0 | -3.8 | 13.0 | 0.9 | 0.9
COc1ccc(OC(C)C(=O)NCc2cccnc2)cc1 (configuration not stated) | 34.6 | -2.7 | 8.6 | 37.4 | 0.7 | 0.6
COc1ccc(CCNC(=O)C2CCCN(C(=O)N(C)C)C2)c(OC)c1 (configuration not stated) | -6.6 | 0.6 | -3.3 | -3.3 | 1.1 | 1
CC1(C)NC(=O)N(CC(O)CN2CCOCC2)C1=O (configuration not stated) | 44.6 | 0.3 | 14.7 | 56.0* | 0.6 | 0.4
O=C(Cn1c(=O)oc2cc(S(=O)(=O)N3CCCC3)ccc21)Nc1cccc(C(F)(F)F)c1 | 30.6 | -4.3 | 1.6 | -5.0 | 0.7 | 1.1
CCC(C(=O)Nc1ccccc1C(=O)N1CCOCC1)N1C(=O)c2ccccc2C1=O (configuration not stated) | 17.5 | 6.6 | -4.2 | 14.1 | 0.8 | 0.9
CC(C)=C(NC(=O)c1ccccc1)C(=O)N1CCOCC1 | 3.6 | 0.3 | 27.9 | 1.5 | 1 | 1
O=C(COc1ccc(Br)cc1CO)Nc1ccccc1 | 70.8* | 13.7 | 1.1 | 88.6* | 0.3 | 0.1
CCC(=O)Nc1cccc(C(=O)c2ccccc2)c1 | -7.0 | -4.0 | 2.9 | 76.6* | 1.1 | 0.2
CCOc1ccc(C(=O)CSc2nnc(N)s2)cc1 | 34.0 | 0.6 | -7.2 | 58.1* | 0.7 | 0.4
O=C(NCc1ccccc1)C1CCCN1S(=O)(=O)c1cccc2cccnc12 (configuration not stated) | -80.5 | 4.4 | -6.0 | 29.8 | 1.8 | 0.7
COc1ccc(CC(=O)NCc2ccc3c(c2)OCO3)cc1 | 68.8* | 4.6 | 15.6 | 96.8* | 0.3 | 0
COc1ccc2oc(=N)c(-c3nnc4n3CCCCC4)cc2c1 | 12.8 | 9.6 | 3.8 | -9.2 | 0.9 | 1.1
CCCc1nc2ccc(NC(=O)NCCC(=O)OCC)cc2c(=O)n1Cc1cccc(Cl)c1 | 11.5 | 1.6 | -2.4 | 11.3 | 0.9 | 0.9
COc1ccc(OCCn2c(C)c(/C=N/n3cnnc3)c3ccccc32)cc1 | 74.9* | 14.4 | 15.1 | 75.6* | 0.3 | 0.2
CCOc1cccc(C2C(C#N)=C(N)Oc3cc(C)oc(=O)c32)c1OCC (configuration not stated) | 89.5* | 4.7 | -1.8 | 21.4 | 0.1 | 0.8
O=C(CN1C(=O)CCS(=O)(=O)c2ccccc21)Nc1ccc2c(c1)OCCO2 | / | -1.8 | 3.7 | / | / | /
Cc1cc(NC(=O)CSc2nc3ccccc3c(=O)n2CCCC(=O)NCc2ccccc2)n[nH]1 | 77.7* | -1.9 | 4.6 | 86.6* | 0.2 | 0.1
O=C(Nc1ccc(SC(F)F)cc1)c1cccc2nc3ccccc3nc12 | 12.3 | 4.5 | 0.6 | -9.0 | 0.9 | 1.1
CCc1ccc(C(=O)N2CCCC2)s1 | -11.0 | 9.3 | -6.6 | 42.1 | 1.1 | 0.6
Cc1ccc(S(=O)(=O)N2CCN(C(=O)CSc3nc4ccccc4o3)C2)cc1 | 43.8 | 16.4 | 0.2 | 87.5* | 0.6 | 0.1
Cc1cccc(C)c1Nc1nc2ccccc2o1 | 64.3* | 5.0 | -4.3 | 39.3 | 0.4 | 0.6
O=C(CCc1nc(-c2ccccc2F)no1)NC1CCCCC1 | 28.0 | 2.9 | -4.4 | 10.1 | 0.7 | 0.9
N#CC1=C(SCc2ccccc2)NC(=O)CC1c1cccc(O)c1 (configuration not stated) | 61.9* | 5.5 | 28.0 | 78.2* | 0.4 | 0.2
SMILES | CYP2C9 inhib | PostGolgi ctrl | PostGolgi yeast | CYP2C19 inh | CYP2C9 activ | CYP2C19 activ
O=C(c1ccc(S(=O)(=O)N2CCOCC2)cc1)N1CCN(c2ccccc2F)CC1 | -8.9 | -1.1 | 25.2 | -7.1 | 1.1 | 1.1
Cc1sc(NC(=O)C2CC=CCC2C(=O)O)c(C(=O)OC(C)C)c1C (configuration not stated) | 54.2* | 8.7 | -4.8 | 1.7 | 0.5 | 1
COc1cccc(NC(=O)COC(=O)c2cc(S(=O)(=O)N3CCOCC3)ccc2C)c1 | 33.9 | -3.7 | 14.4 | 22.6 | 0.7 | 0.8
Cc1onc(-c2ccccc2)c1C(=O)NCCc1ccc(S(N)(=O)=O)cc1 | -1.5 | -3.6 | 4.2 | 5.6 | 1 | 0.9
NC(=O)C1(N2CCCCC2)CCN(C(=O)c2cccs2)CC1 | 8.6 | 2.4 | 0.2 | 28.7 | 0.9 | 0.7
CN(C)C(=O)COC(=O)[C@H](Cc1ccccc1)NC(=O)c1ccco1 | 15.7 | 0.6 | 3.6 | 8.1 | 0.8 | 0.9
CCN(CC)c1ncnc2ccc(Br)cc12 | 16.8 | -6.7 | 17.4 | 26.2 | 0.8 | 0.7
COc1ccc(S(=O)(=O)N(C)CC(=O)O)c2ccccc12 | 27.7 | 5.4 | 6.1 | 7.7 | 0.7 | 0.9
COc1ccc(-n2c(COc3cccc4ccccc34)nnc2SCC(=O)NCc2ccco2)cc1 | 55.3* | 13.8 | 13.8 | 27.8 | 0.4 | 0.7
CCOc1ccc(C(=O)N2CCCCCC2)cc1 | 11.4 | 1.3 | -0.2 | 31.5 | 0.9 | 0.7
CCC(C)N1C(=O)CCC1C(=O)O (configuration not stated) | -6.8 | 7.0 | 13.1 | -17.5 | 1.1 | 1.2
CCn1c(/C=C/c2ccccc2)nc2ccccc21 | -162.7 | 13.3 | 3.9 | 43.7 | 2.6* | 0.6
CCCCN1C(=O)c2ccc(C(=O)NC3=NCCS3)cc2C1=O | 71.6* | 25.3 | -5.1 | 43.3 | 0.3 | 0.6
O=C(NCc1ccco1)C1CCCN1S(=O)(=O)c1ccc2ccccc2c1 (configuration not stated) | -80.5 | 10.0 | 19.0 | 88.4* | 1.8 | 0.1
CCOC(=O)c1cccc(NC(=O)CSc2nnc(COc3ccccc3C)o2)c1 | -0.1 | 3.6 | -2.3 | 22.7 | 1 | 0.8
CCCN(CCC)C(=O)C1CCN(c2cc(C)nc3c(-c4ccc(OC)c(OC)c4)c(C)nn23)CC1 | 51.3* | 6.1 | -3.6 | 48.3 | 0.5 | 0.5
COC(=O)c1ccccc1NC(=O)C1CC(=O)N(c2ccc(F)cc2)C1 (configuration not stated) | 63.8* | -1.3 | 10.1 | 84.2* | 0.4 | 0.2
O=C(Cn1c(=O)oc2cc(S(=O)(=O)N3CCc4ccccc43)ccc21)N1CCCCC1 | 30.2 | 2.3 | -10.5 | 14.6 | 0.7 | 0.9
O=C(CCn1c(=O)sc2ccccc21)NCCC1=CCCCC1 | -74.9 | / | / | 88.2* | 1.7 | 0.1
Cc1ccccc1NC(=O)N1CCCC(c2nc(-c3ccc(F)cc3)no2)C1 (configuration not stated) | 70.3* | 18.4 | 6.2 | 53.6* | 0.3 | 0.5
Cc1ccc(Oc2ncc(CN3CCOCC3)s2)cc1 | 21.3 | -1.5 | 0.6 | 78.8* | 0.8 | 0.2
CCOC(=O)C1=C(C)Nc2nc(SCC)[nH]c(=O)c2C1c1ccncc1 (configuration not stated) | 63.5* | 7.9 | 6.9 | 83.8* | 0.4 | 0.2
O=C1/C(=C/c2cccs2)SC(=S)N1c1ccccc1 | 3.6 | 11.5 | 5.2 | 3.6 | 1 | 1
COc1ccc2[nH]c(=O)c(CN(C(=O)c3cccnc3)c3ccccc3)cc2c1 | 35.4 | 5.8 | -11.4 | 15.9 | 0.6 | 0.8
O=C(CC(NS(=O)(=O)c1ccc(Cl)cc1)c1ccco1)NCc1cccnc1 (configuration not stated) | 70.3* | 5.3 | 0.7 | 88.0* | 0.3 | 0.1
